# Source: PubChem BioAssay AID1508600 (Functional Genomics Laboratory (NCATS/FGL), 2020)
# Hit rate of the full screen: of about 53,000 sequences, about 3,700 (7%) were called active.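 Rule for the calls: active = gene knockdowns whose robust z-score for IL-1 alpha signal is at least 2 or at most -2, so actives lie on both sides; inactive = the rest.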 Only a selection was taken, and actives are over-represented in it overall.
# Experiment: Components of the Cytosolic LPS Sensing Pathway: Gene Identification via Genome-wide siRNA Screen;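 note: robust z of the log signal after scaling to non-targeting control siRNA wells of the plate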
# Conditions: RAW264.7 macrophages, IL-1a HTRF, actives lie on both sides, screened at 100 nM (by protocol), cells primed 5 h with Pam3CSK4 first
# Procedure, shortened: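 RAW264.7; siRNA 100 nM final, RNAiMAX, 48h 37 degrees C; Pam3CSK4 5 h; LipidA + TransIT-TKO 24 h; IL-1a HTRF; CellTiter-Glo viability; robust z vs negative-control median.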
row,Sequence,z-score
1,CCCGCUUGUUCUGAUGAUATT against 2310039H08Rik,-2.26 (active)
2,GCAGUUGAAUAUCAGACUGTT against Obox5,-0.973 (inactive)
3,GCAUGUUAAGCCUUGUAUATT against Tnpo1,-1.67 (inactive)
4,GGAAGUCAUUAUGUGAUCCTT against Nfyb,-0.404 (inactive)
5,CCUCAUCGAAUUCGAUACCTT against Arrb2,-0.181 (inactive)
6,GGAGACCUUACCACUUGAATT against Ephx1,-1.2 (inactive)
7,GGAUAGCUUGAUCAAUCUUTT against Cisd2,-0.13 (inactive)
8,GCUCAUCGUGUUUUCAACCTT against Cbr3,-0.034 (inactive)
9,GGACUUCAUCAACAACAUCTT against Nsmce1,0.459 (inactive)
10,GGCAUGUAAUGAAUUCACATT against Pbx3,-2.14 (active)
11,GGCCUACGAACAGGUCAUGTT against Foxa2,0.0835 (inactive)
12,GCCGUUCACCAUGAAAUGGTT against Prkci,-0.898 (inactive)
13,GCAGAAUUGAAGCUGGAAUTT against Stag1,2.49 (active)
14,GGGAAUGGCUUGAUUCUGUTT against Olfr609,0.514 (inactive)
15,GGCCAGAAGAACUAACAGUTT against Cept1,-0.11 (inactive)
16,GGCAGCUGAUCAGAAAUCATT against Gabrg3,-1.13 (inactive)
17,GGAAAGACCAUUCUGUAUUTT against Vps37d,-1.54 (inactive)
18,GCGCACAGUACAUUCAUUUTT against Drd5,3.62 (active)
19,GGUCAAGGUAGGCAAUGAATT against Stau2,-2.32 (active)
20,GCAAGUAGCAUCUCUGAUUTT against Nfs1,1.03 (inactive)
21,GGUUCACUCUGAAGACACCTT against Pkig,0.0516 (inactive)
22,GCCAGUGUGACAUUUGGUATT against Eed,0.651 (inactive)

row,Sequence,z-score
1,GUGCUUUCGUGUUUUUCAATT against Klrb1b,-0.388 (inactive)
2,GGAAGGGUCAGAAAAAUGUTT against Slc1a2,0.202 (inactive)
3,GGGUCUCUUGUGGUACAUCTT against Cln3,3.41 (active)
4,GAUAAUUUGCACAUCCUCUTT against Nrn1l,-0.999 (inactive)
5,GCAUGGUAUUAGAUGAUGATT against Nexn,-1.69 (inactive)
6,GGAAGACAUAUUAACUACUTT against Gpr37,0.544 (inactive)
7,GGCAUGAAUACAUCACAGCTT against Vmn1r220,-0.808 (inactive)
8,GGAAGCAGAGCAGCUGUUUTT against Skiv2l,-0.567 (inactive)
9,GGUGACAAUAAAUUUGGAUTT against Tmem143,1.09 (inactive)
10,GGACAUCCUCUUACAGUGGTT against Zg16,0.333 (inactive)
11,GGACAAGUCCUUUGCUGUGTT against Zmynd8,-1.35 (inactive)
12,CCAUAAGCGAAAUGCCUUCTT against Areg,0.201 (inactive)
13,GCUAUUCAAUGGACCAGAATT against Olfr490,-2.26 (active)
14,GGUGGAGAAGAAAUCUAAGTT against Eif4g1,-0.344 (inactive)
15,GCGGUUUGUCUUCAACAAGTT against Il1b,0.22 (inactive)
16,GAUUUGGUGUCUGCCGAGATT against Prrt1,1.73 (inactive)
17,GGCUCUGGGUGGUAUUCAUTT against Slc5a2,-0.637 (inactive)
18,GGUUCCUGGAUGGUUCCUATT against Vtcn1,1.45 (inactive)
19,GGGCAGAAACAAAAGGUUATT against Tmlhe,0.917 (inactive)
20,GGUGGUAUUGUUGGCUUUATT against Olfr1297,0.293 (inactive)
21,GGAAACUGAAAAACAGAGUTT against Xbp1,-0.957 (inactive)
22,GGAGAGCUGGUGUUUUAGATT against Tnfrsf17,2.74 (active)

row,Sequence,z-score
1,GGCAGUGCCAAUGAACAAGTT against Elob,0.591 (inactive)
2,CGACAACAUUUUCCUGUCATT against Serpinc1,-2.07 (active)
3,GGACUGGUCAGAGAUGGAUTT against Pced1a,5.33 (active)
4,CCGAAAAAUAUGUUUUCCGTT against Mettl4,2.87 (active)
5,CGCCCAAAUUGACUAUUUGTT against Fam214b,0.351 (inactive)
6,GGAGAAGCGGCAAAUGGAATT against Fam32a,0.429 (inactive)
7,GCUAGAUGCUAUGAAGCGATT against Ap3b1,-0.406 (inactive)
8,GCGUGCAUAUAUCCAAUGCTT against Tardbp,1.36 (inactive)
9,GCUUGAAUCCGAUUUGUUATT against Gramd1c,0.296 (inactive)
10,GCCAGGUGUGGUGACUCAUTT against Tprkb,0.584 (inactive)
11,GGAAAAGGGUCGUGCCUGUTT against Gm9991,-0.07 (inactive)
12,GCUGAAUGCGACAUUUAUATT against Hk2,0.668 (inactive)
13,GCUGAUCCACGACUACUUGTT against Rab10os,1.24 (inactive)
14,CCAGGUGAAUUAAUAGUCUTT against Stk4,0.93 (inactive)
15,GCAUCACUGGAAAUCUUACTT against Olfr807,-2.31 (active)
16,GGAUGAGGUGAUUAAAGAATT against Cd9,2.38 (active)
17,CGUGGCUCACAAUAAAUGCTT against Cfd,0.385 (inactive)
18,GGACUCACAGAAAUUUCCATT against Slc36a1,-1.53 (inactive)
19,CGGAGGUGGCUAUAAAAAUTT against Sik2,0.0967 (inactive)
20,GCUCAGUUUCUCAUGAAACTT against Tespa1,0.206 (inactive)
21,GCGUAGAAGACACUUAUAGTT against Zc3h14,1.47 (inactive)
22,CCAUAGUGUAUCUGACUGGTT against Iqsec1,-0.135 (inactive)

row,Sequence,z-score
1,GGUUUGAUCUCAUUUUCCUTT against Mcm4,2.92 (active)
2,GGCUCUUCUCUCGUCCUUGTT against Nif3l1,0.213 (inactive)
3,GGAACUUCAUCCAAACUGATT against Ap4m1,-0.12 (inactive)
4,CCCAUGAUCUGGAAGAGACTT against Il1a,-2.08 (active)
5,GCUACCUCAACAUGGAUGCTT against Pcca,1.16 (inactive)
6,GGGUCGUAAUGAGUUCUGGTT against Med1,0.83 (inactive)
7,GCAAGUGAUGAAUGCUUACTT against Ncln,-2.62 (active)
8,CCAGACAUUUGAUAGCCAUTT against Fam241a,-1.42 (inactive)
9,CCUGCUAUACAUUGAACCCTT against Lhcgr,2.52 (active)
10,CGGAUUAUUGGUUAGAAAUTT against C230013L11Rik,1.26 (inactive)
11,GGAAUAGGAGCAAGUGUACTT against 9930021J03Rik,1.03 (inactive)
12,GGCAUGAUGAUAUUUGAAATT against Glrp1,-0.142 (inactive)
13,GGAGAAGUUUGAAGAGAUGTT against Cct5,-2.24 (active)
14,GGACAACUAUGAAUUAGUGTT against Pfkp,-0.801 (inactive)
15,GGCUGUCUUAUUAAAGCUATT against A730013G03Rik,-2.19 (active)
16,GCAUAAUAAGCCAAUUCUGTT against Med17,-0.355 (inactive)
17,GGGCAUUGGUGACUUUGAATT against Hrob,-2.11 (active)
18,GGUGGACUACUCACGAUUCTT against Kcnj4,0.867 (inactive)
19,GGAUAUGGGAAUGAAAGCATT against Nyap2,-2.21 (active)
20,CGACCAGCCAUGGUACAAATT against Ptprd,-0.83 (inactive)
21,GGAGAAGGAUUAUACCAGUTT against Rfesd,2.2 (active)
22,CCAAUGUUACGAGAAACUUTT against Smug1,1.02 (inactive)

row,Sequence,z-score
1,CCUGUACCUGCGUAUUCAATT against Grap,-1.63 (inactive)
2,GGACUUUAAUCACAGACAATT against Fem1b,-1.73 (inactive)
3,GCUGUUACCUUGACGAAUATT against Tsc2,1.32 (inactive)
4,GCGAUAUCUCAACUUCCCGTT against Fchsd1,0.541 (inactive)
5,GCAAGAUACUGACCACUAGTT against Krt25,0.14 (inactive)
6,CGAUACAGGACCGAAGGAGTT against Fhad1,-0.196 (inactive)
7,GGAAAUACUCUCAUCAUCGTT against Olfr214,-1.17 (inactive)
8,GGGACCAGAUAGAAAUUAUTT against Arhgef25,0.414 (inactive)
9,GCCCAUUGUAUGACUGCCGTT against Gfra2,3.21 (active)
10,GGACAAGAGGUACACAAACTT against Eif3d,2.83 (active)
11,GGAAGGUGUCAAUAAAGAUTT against Lypd3,0.0184 (inactive)
12,CCUGGAGGAGUAUUUACACTT against H2-Ob,-1.17 (inactive)
13,GGAGGUACCACAAAAGGCATT against Kif2c,0.0217 (inactive)
14,GGUUCGAUGUCCAGUCACUTT against Ppp2ca,-1.41 (inactive)
15,GGCCCAUAUUUUAUUACCGTT against Galns,-1.84 (inactive)
16,GGAGACCUGGCAAAUGUAATT against Dctn5,0.884 (inactive)
17,GGAGAAGUCUUCAUUUGAATT against Tubgcp2,-0.331 (inactive)
18,CGCUCUAGGAAAACAAUGUTT against Klb,-0.614 (inactive)
19,GGAAAUGCGUCAAAAGACUTT against H2az1,0.04 (inactive)
